Records with an inconclusive call do not appear. Calls of active or inactive are those of the source. Unless noted, calls come from the whole dose curve; as a rule, active = well fitted curve in the direction sought with a large enough effect in the repeat runs; inconclusive = weak or mixed curves; inactive = no such curve, though single readings can be large; an effect the other way counts as inactive or inconclusive.
How the values were obtained:
[1] = qHTS assay to identify small molecule antagonists of the thyroid receptor (TR) signaling pathway - cell viability counter screen (AID 743064); conditions: GH3.TRE-Luc viability, CellTiter-Fluor, 24 h; series mostly up to 70.3 µM; note: nearly all actives have a fitted effect of over 50% in size
In short: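 Viability of T3-stimulated (1 nM final) GH3.TRE-Luc cells is measured by CellTiter-Fluor fluorescence after 23.5 h compound exposure at 37 °C plus 30 min reagent incubation.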

[2] = biological target: Estrogen receptor (Homo sapiens) (UniProt P03372); test: qHTS assay to identify small molecule antagonists of the estrogen receptor alpha (ER-alpha) signaling pathway (AID 743069; active = well fitted curve in the direction sought with a large enough effect in the signal ratio in the repeat runs, not every such curve was filed as active; the % refers to the signal ratio); conditions: HEK293 ER-alpha-UAS-bla, beta-lactamase ratio, antagonist mode; series mostly up to 69.4 µM
In short: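 HEK293 ER-alpha-UAS-bla GripTite cells, held overnight in 2% charcoal-stripped FBS, 5,000 cells/well, preincubated 4 h, then compound plus 17beta-estradiol for 18 h at 37C. Beta-lactamase read by LiveBLAzer B/G FRET substrate, 2 h at room temperature.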

[3] = qHTS assay to identify small molecule antagonists of the estrogen receptor alpha (ER-alpha) signaling pathway - cell viability counter screen (AID 743074; calls by dose curve;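 note: HEK293 cells carrying ER-alpha-UAS-bla reporter stimulated with 17beta-estradiol; nearly all actives have a fitted effect of over 45% in size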); conditions: ERalpha-bla HEK293 viability, CellTiter-Glo luminescence, 18 h; series mostly up to 69.4 µM
[4] = biological target: Estrogen receptor (Homo sapiens) (UniProt P03372); test: qHTS assay to identify small molecule agonists of the estrogen receptor alpha (ER-alpha) signaling pathway (AID 743075; calls by dose curve); conditions: HEK293 ER-alpha-UAS-bla, beta-lactamase FRET ratio, 18 h; series mostly up to 70.1 µM
[5] = biological target: Estrogen receptor (Homo sapiens) (UniProt P03372); test: qHTS assay to identify small molecule agonists of the estrogen receptor alpha (ER-alpha) signaling pathway using the BG1 cell line (AID 743079); conditions: BG1Luc4E2 cells, ERE-luciferase agonist, 22 h; series mostly up to 70.3 µM; note: nearly all actives have a fitted effect of over 20% in size
[6] = qHTS assay to identify small molecule antagonists of the estrogen receptor alpha (ER-alpha) signaling pathway using the BG1 cell line (AID 743080; calls by dose curve; note: nearly all actives have a fitted effect of over 25% in size); conditions: BG1Luc4E2 ERE-luciferase antagonist mode, luminescence; series mostly up to 70.3 µM
In short: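 Antagonist mode: compounds in DMSO were pinned onto BG1-Luc-4E2 cells alongside 17beta-estradiol agonist, incubated 21.5 h, and ERE-driven luciferase measured with ONE-Glo. Cytotoxicity was multiplexed using CellTiter-Fluor fluorescence.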

[7] = qHTS assay to identify small molecule antagonists of the estrogen receptor alpha (ER-alpha) signaling pathway using the BG1 cell line - cell viability counter screen (AID 743081); conditions: BG1Luc4E2 viability, CellTiter-Fluor, 22 h; series mostly up to 70.3 µM;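 note: compound given together with 17beta-estradiol as the ER stimulus; nearly all actives have a fitted effect of over 45% in size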
Aromatase (Homo sapiens) = Aromatase (Homo sapiens) (UniProt P11511); test: qHTS assay to identify aromatase inhibitors (AID 743083); conditions: MCF-7 aro ERE, testosterone-driven ERE luciferase, 24 h; series mostly up to 70.3 µM; note: nearly all actives have a fitted effect of over 55% in size
[8] = tested on: thyroid hormone receptor (rat, GH3 cells); test: qHTS assay to identify small molecule agonists of the thyroid receptor (TR) signaling pathway (AID 743066; calls by dose curve); conditions: GH3.TRE-Luc cells, TR agonist luciferase, 24 h; series mostly up to 83.9 µM

Measured: Potency

Sequence of Estrogen receptor (Homo sapiens) (P03372 whole entry, looked up): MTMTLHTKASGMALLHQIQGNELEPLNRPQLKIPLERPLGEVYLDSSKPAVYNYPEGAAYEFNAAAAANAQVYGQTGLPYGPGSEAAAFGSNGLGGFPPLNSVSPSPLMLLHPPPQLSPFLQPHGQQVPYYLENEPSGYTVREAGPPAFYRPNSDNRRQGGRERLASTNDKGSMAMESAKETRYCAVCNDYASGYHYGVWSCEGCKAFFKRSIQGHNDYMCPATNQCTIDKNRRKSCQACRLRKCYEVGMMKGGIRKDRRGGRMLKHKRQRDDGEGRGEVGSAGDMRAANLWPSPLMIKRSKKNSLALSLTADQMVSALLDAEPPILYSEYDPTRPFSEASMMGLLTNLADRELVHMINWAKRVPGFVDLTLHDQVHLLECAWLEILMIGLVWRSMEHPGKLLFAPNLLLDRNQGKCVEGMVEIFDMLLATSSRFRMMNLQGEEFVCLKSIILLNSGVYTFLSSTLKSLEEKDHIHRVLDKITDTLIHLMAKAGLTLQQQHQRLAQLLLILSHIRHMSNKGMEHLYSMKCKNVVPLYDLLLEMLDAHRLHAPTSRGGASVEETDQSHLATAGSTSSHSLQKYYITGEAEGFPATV
Sequence of Aromatase (Homo sapiens) (P11511 whole entry, looked up): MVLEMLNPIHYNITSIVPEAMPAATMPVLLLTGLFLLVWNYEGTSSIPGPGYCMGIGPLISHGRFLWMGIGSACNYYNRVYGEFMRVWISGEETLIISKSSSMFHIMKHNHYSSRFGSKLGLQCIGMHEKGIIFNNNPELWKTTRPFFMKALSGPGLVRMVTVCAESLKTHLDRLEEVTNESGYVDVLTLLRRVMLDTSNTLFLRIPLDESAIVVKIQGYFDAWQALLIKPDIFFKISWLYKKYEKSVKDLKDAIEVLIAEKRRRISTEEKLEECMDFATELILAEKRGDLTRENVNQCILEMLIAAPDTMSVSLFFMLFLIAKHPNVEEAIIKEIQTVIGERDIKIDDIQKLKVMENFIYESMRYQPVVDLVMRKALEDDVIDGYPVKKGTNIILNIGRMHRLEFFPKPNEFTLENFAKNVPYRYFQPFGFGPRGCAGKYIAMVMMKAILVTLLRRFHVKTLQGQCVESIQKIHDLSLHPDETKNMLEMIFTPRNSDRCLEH

CCCCCCCCCC[N+](C)(C)[O-]
not listed: [8]
inactive: all other assays above

CC(C)(C)c1ccc(-c2ccc(C(C)(C)C)cc2)cc1
not listed: [2] | [6]
inactive: all other assays above

Clc1cc(Cl)c(Cl)nc1Cl
inactive: [1] | [8] | [7] | Aromatase (Homo sapiens)

c1coc(CNc2ncnc3nc[nH]c23)c1
not listed: [2] | [5]
inactive: all other assays above

CN(C)CCCN(C)CCCN(C)C
not listed: [5]
inactive: all other assays above

O=Cc1cccc(Br)c1
inactive: [1] | [8] | [3] | [7] | Aromatase (Homo sapiens)

COc1cc(C(=O)OC(COCCC(C)C)CN2CCOCC2)cc(OC)c1OC (configuration not stated)
not listed: [2] | [7]
inactive: all other assays above

CCOc1ccccc1OCC
inactive: [1] | [8] | [3] | [7] | Aromatase (Homo sapiens)

CCCO[Si](OCCC)(OCCC)OCCC
not listed: [8]
inactive: all other assays above

N[C@@H](CCC(=O)O)C(=O)O
not listed: [2]
inactive: all other assays above

From PubChem BioAssay (Tox21)
